# Assay outcomes deposited in PubChem BioAssay by Buhrlage Lab, Dana-Farber Cancer Institute and Novartis Institutes for BioMedical Research (Cambridge, Mass).
# An excerpt weighted towards active compounds, which were near 13% of everything screened.
# USP7 inh = inhibitors of human USP7 deubiquitinase | Ubiquitin carboxyl-terminal hydrolase 7 (Homo sapiens), Q93009 | inhibition, % at 20 µM | hit rate 0.3% among 47,000 | AID 1645854, 2021 | purified USP7, Ub-rhodamine cleavage fluorescence
# USP10 inh = inhibitors of human USP10 deubiquitinase; Ubiquitin carboxyl-terminal hydrolase 10 (Homo sapiens), Q14694; AID 1645856, 2021; purified USP10, Ub-rhodamine fluorescence, 60 min; inhibition, % at 20 µM; hit rate 1.1% among 47,000
# USP8 inh = inhibitors of human USP8 deubiquitinase; hit rate 4.2% among 47,000; AID 1645853, 2021; purified USP8, Ub-rhodamine cleavage fluorescence, 30 min; Ubiquitin carboxyl-terminal hydrolase 8 (Homo sapiens), P40818; inhibition, % at 20 µM
# USP17 block = inhibitors of human USP17 deubiquitinase | AID 1645855, 2021 | hit rate 6.5% among 47,000 | purified USP17, Ub-rhodamine cleavage fluorescence, 3 h | inhibition, % at 50 µM
# USP30 block = inhibitors of human USP30 deubiquitinase. Ubiquitin carboxyl-terminal hydrolase 30 (Homo sapiens), Q70CQ3. purified USP30, Ub-rhodamine cleavage fluorescence. inhibition, % at 25 µM. hit rate 5.3% among 47,000
# USP28 block = inhibitors of human USP28 deubiquitinase; Ubiquitin carboxyl-terminal hydrolase 28 (Homo sapiens), Q96RU2; purified USP28, Ub-rhodamine cleavage fluorescence, 30 min; inhibition, % at 25 µM; hit rate 3% among 47,000
# The depositor's hits bear a star; i = inactive; . = no result given. Rule as the data show it: active = inhibition above about 30%; inactive = the rest.
SMILES,USP7 inh,USP10 inh,USP8 inh,USP17 block,USP30 block,USP28 block
COC(=O)c1ccc(NC(=O)CSc2nnc(-c3ccc(O)cc3)n2Cc2ccco2)cc1,4,-1,-4,21,84*,22
Cc1ccccc1Cn1cc(S(=O)(=O)N2CCCCCC2)ccc1=O,-11,2,14,21,37*,10
O=c1[nH]c(-c2cccnc2)nc2c1CN(Cc1ccccn1)CC2,-3,-6,-38,-23,-51,-21
CCN(C(=O)Cn1c(CN2CCCCCC2)nc2ccccc21)c1ccccc1,-18,-1,1,-3,3,3
Cc1ccc(-c2ncc(NC(=O)c3ccc(C#N)cc3)cn2)cc1,5,6,7,3,0,-7
Cn1c(CNc2ccc(F)cc2)nnc1SCC(=O)Nc1cccc2ccccc12,-45,1,12,1,21,29
CC1CC(=O)N(Cc2ccc(F)cc2)c2ccccc2S1(=O)=O (centres undefined),-2,0,18,16,19,12
CC(C)c1ccc(NC(=O)c2cc(-c3cccnc3)n[nH]2)cc1,12,7,97*,-1,46*,37*
COc1cccc(-c2ccc3nc(N4CCC(C(N)=O)CC4)sc3n2)c1,-1,-3,14,49*,8,2
O=C(O)CCC(=O)Nc1cccc(-c2nnc(-c3ccccc3)o2)c1,2,3,15,19,33*,8
COc1ccc(CNc2ncc(C(=O)NCc3ccccc3)c(C)n2)cc1,-14,-6,-14,-8,-100,-17
O=C(CSc1nc2ccccc2o1)N1CCCc2ccccc21,-3,3,4,11,17,21
O=C(Cn1c(=O)n(CC2CCCO2)c(=O)c2ccccc21)Nc1c(Cl)cccc1Cl (centres undefined),-3,0,-5,-12,-3,-4
O=C(c1c2c(-c3ccncc3)ncnc2n2ccccc12)N1CCOCC1,-88,-2,33*,1,-77,-25
CCN(CC)S(=O)(=O)c1ccc(C)c(NC(=O)CSc2nnc(-c3ccncc3)n2Cc2ccccc2)c1,3,1,-1,-7,12,2
Cc1ccc(CNC(=O)c2ccc3ncnc(N4CCOCC4)c3c2)cc1,0,-2,-10,-20,-25,-10
COc1ccc(-c2cc(C(C)=O)c(C)n2CCC(=O)Nc2ccc(OC)cc2OC)cc1,5,0,-2,33*,81*,0
CC(=O)Nc1nc2c(s1)CCc1ccccc1-2,0,2,5,20,10,39*
Nc1cc(C2CCN(S(=O)(=O)c3ccccc3F)CC2)no1,11,2,20,14,25,7
O=C(CSc1nnc(-c2sccc2-n2cccc2)o1)c1ccc(Cl)cc1,6,2,3,33*,15,6
COc1ccc(CN2CCC3(CC2)OCCc2cnc(C)nc23)c(OC)c1,5,0,-45,-17,32*,-1
CC(=O)Nc1ccc(NC(=O)C2CCC(CNS(=O)(=O)c3ccc(F)cc3)CC2)cc1 (centres undefined),7,10,25,9,31*,18
CCN1CCN(c2ncc(-c3cc(=O)[nH]c(N4c5ccccc5CC4C)n3)c(C)n2)CC1 (centres undefined),-3,1,1,-8,-15,-10
CC(=O)c1ccc(NC(=O)CN(CC(=O)Nc2ccc(C(C)=O)cc2)Cc2ccccc2)cc1,3,2,2,12,.,.
COc1ccc(CCn2cnc3c4ccccc4n(C)c3c2=O)cc1OC,4,-3,13,3,10,67*
SMILES,USP7 inh,USP10 inh,USP8 inh,USP17 block,USP30 block,USP28 block
Cn1c(=O)[nH]c(=O)c2c1nc(N1CCN(C(=O)c3ccco3)CC1)n2CCSc1ncccn1,5,-1,17,12,12,0
COc1ccc2nc(Nc3nc(-c4cnc(N5CCOCC5)nc4C)cc(=O)[nH]3)nc(C)c2c1,10,-1,1,52*,10,2
O=C(CSc1nnc2n1CCCCC2)Nc1ccc2[nH]c(=O)[nH]c2c1,0,0,-22,68*,28,33*
Cc1ccccc1Cn1cccc(-c2nc(C3CC3)no2)c1=O,3,0,7,4,-2,38*
Cc1sc2nc(SCC(=O)Nc3ccccc3O)n(Cc3ccco3)c(=O)c2c1C,9,21,54*,13,15,12
COc1ccc(NC(=O)CSc2nnc(-c3ccco3)n2C)cc1OC,6,1,18,27,16,10
COc1ccc(NC(=O)Cn2c(=O)n(CCCCC(=O)NCc3ccco3)c(=O)c3ccccc32)cc1Cl,3,59*,1,-18,-6,-4
Cc1ccccc1-c1noc(-c2cccn(CC(=O)Nc3ccccc3F)c2=O)n1,13,-6,76*,8,-36,-24
CC(=O)Nc1ccc(S(=O)(=O)N2CCN(c3c(C)n(C)c(=O)n(C)c3=O)CC2)cc1,0,3,2,0,-2,-8
O=C(c1cc(C2CC2)[nH]n1)N1CCN(Cc2ccccc2)CC1,4,3,-12,18,34*,17
COc1ccc(OCc2nn3c(-c4ccccc4Cl)nnc3s2)cc1,4,14,-28,22,32*,19
O=C(Nc1ccccc1)N1CCCCCC1C1CCN(Cc2nnnn2C2CC2)CC1 (centres undefined),-7,-1,-107,-37,-38,-9
CN(C)c1cccc(-c2nnc(SCC(=O)Nc3ccc(F)cc3)n2-c2ccccc2)c1,-11,23,21,14,-15,-8
COc1ccc(CNC(=O)CCn2c(=O)c3sccc3n(Cc3ccccc3C#N)c2=O)cc1,2,2,11,55*,56*,16
CCOc1ccc(-c2cn3c4c(=O)n(C)c(=O)n(C)c4nc3n2-c2ccccc2F)cc1Cl,2,1,-3,0,-127,-1
O=C(CC1CCCC1)N1CCC(c2[nH]nc3nccnc23)CC1,5,15,11,22,19,12
COc1ccc(-n2ccc(=O)c(-c3nc(-c4ccc(F)cc4)no3)n2)cc1,8,4,85*,31*,35*,2
Cc1cc(=O)n(CC(=O)Nc2ccc(C)c(C)c2)c(N2CCCC2)n1,-3,0,-1,10,35*,6
CC(C)(C)c1nn(-c2ccccc2)c2[nH]c(=O)c(CNCc3cccnc3)cc12,-2,3,5,28,1,14
CC1=C(c2ccc(C)c(C)c2)S(=O)(=O)NC1=NCC(=O)NCCCc1ccccc1,4,7,-200,51*,30,4
